PKA-R1A act – activators of PKA-R1A holoenzyme, primary screen, biochemical, fluorescence polarization, Cy5-IP20, bovine R1A, mouse PKAc; actives 0.083% (n = 340,000); activation, % at 11.4 µM; cAMP-dependent protein kinase type I-alpha regulatory subunit (Bos taurus) + …; PKA-R1A dissociation; scaled: DMSO 0%, 113 µM cGMP 100%;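 active = percent activation above the mean of all tested compounds plus 3 SD, cut at about 19% in these data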;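 also: higher means more PKAc released from R1A so a rise in polarization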
CHT allo act – CHT positive allosteric modulators, primary screen, cell-based, membrane potential dye, choline EC20; High affinity choline transporter 1 (Homo sapiens), Q9GZV3; CHT-expressing cells; active compounds read high; LV-AA mutant CHT in HEK293 cells; B-score at 10 µM; actives 0.49% (n = 310,000); AID 488977, 2010;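 active = initial fluorescence not abnormally high and integrated response B-score, plate-corrected, over 3 SD above library mean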
Target sequence (Q9GZV3 whole entry, looked up): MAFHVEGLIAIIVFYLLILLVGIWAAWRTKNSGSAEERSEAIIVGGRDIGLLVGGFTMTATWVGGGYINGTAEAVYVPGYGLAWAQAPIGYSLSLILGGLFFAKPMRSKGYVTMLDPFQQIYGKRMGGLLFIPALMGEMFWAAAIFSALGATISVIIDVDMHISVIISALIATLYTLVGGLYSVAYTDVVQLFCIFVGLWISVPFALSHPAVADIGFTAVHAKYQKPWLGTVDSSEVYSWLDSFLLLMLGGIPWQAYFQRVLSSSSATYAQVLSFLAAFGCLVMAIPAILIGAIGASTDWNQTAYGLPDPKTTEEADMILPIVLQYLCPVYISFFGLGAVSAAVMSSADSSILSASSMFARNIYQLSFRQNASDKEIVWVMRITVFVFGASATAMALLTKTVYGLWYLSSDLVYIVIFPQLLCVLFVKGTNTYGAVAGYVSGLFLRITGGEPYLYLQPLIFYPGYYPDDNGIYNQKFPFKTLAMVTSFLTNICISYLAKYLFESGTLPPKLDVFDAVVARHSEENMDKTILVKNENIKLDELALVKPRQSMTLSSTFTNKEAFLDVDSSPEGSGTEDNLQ
PKA-R2B act – activators of PKA-R2B holoenzyme, primary screen, biochemical, fluorescence polarization, Cy5-IP20, human; PKA-R2B holoenzyme dissociation; R2B truncated from residue 108, S112A mutant; 0% DMSO only, 100% 113 µM cGMP; activation, % at 11.4 µM; cAMP-dependent protein kinase catalytic subunit beta (Homo sapiens) + cAMP-dependent …; actives 0.079% (n = 340,000);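 active = activation above a cutoff set at the mean over all compounds plus 3 SD, cut at about 18% in these data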;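 also: higher means more holoenzyme dissociation and a rise in polarization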
ANO1 activ – TMEM16A chloride channel activators or potentiators, primary screen, cell-based, HTS; Anoctamin-1 (Mus musculus), Q8BHY3; HEK293 TMEM16A/YFP-H148Q/I152L, iodide quench fluorescence; active compounds read low; B-score at 10 µM; actives 0.3% (n = 340,000); AID 623877, 2012;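 active = fluorescence-ratio B-score plate-corrected deviation score at least 3 library SD below zero, with starting fluorescence score within 5 deviations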;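 also: channel opened by trigger with iodide after compound preincubation; score built on the fluorescence ratio of max minus min over baseline; more negative score means more quench and so TMEM16A activation or potentiation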
CHT block – inhibitors of human choline transporter CHT; High affinity choline transporter 1 (Homo sapiens), Q9GZV3; CHT-expressing cells, membrane potential dye, choline response; active compounds read low; B-score at 10 µM; actives 0.86% (n = 310,000);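 active = B-score over 3 SD under the library average, and starting fluorescence ratio not unusually high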;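 also: choline stimulus applied at its EC90 after an EC20 pre-addition; B-score computed on integrated fluorescence ratio after choline addition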
ANO1 block – TMEM16A chloride channel inhibitors, primary screen, cell-based, HTS; Anoctamin-1 (Mus musculus), Q8BHY3; HEK293 TMEM16A/YFP iodide influx fluorescence, ionomycin; normalized B-score (activity score, 25-100; higher = stronger inhibition) at 10 µM; actives 1.2% (n = 310,000); AID 588511, 2011;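 active = ratio plate-corrected score three or more library SD toward inhibition, starting fluorescence score within five deviations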;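 also: score derived from kinetic fluorescence span divided by baseline fluorescence per well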
Hits are given with their value; . = inactive; / = no result given. An excerpt weighted towards active compounds, which were near 2.5% of everything screened.

SMILES | PKA-R1A act | CHT allo act | PKA-R2B act | ANO1 activ | CHT block | ANO1 block
Cc1ccn2c(NC(=O)C(C)(C)Oc3ccc(Cl)cc3)c(-c3cccs3)nc2c1 | . | . | . | . | -7.9 | .
COc1ccccc1NC(=O)C1CCCN(c2cnccn2)C1 (centres undefined) | . | . | . | . | . | .
COc1cc2c(cc1OC)C(c1ccc(-c3ccccc3Cl)o1)=NCC2 | . | 6.6 | . | . | . | .
CCCOc1nc2c(c(=O)n(C)c(=O)n2C)n1C | . | . | . | . | . | .
Cc1cc(=O)n(C(C)(C)C)c(=O)n1Cc1ccccc1 | . | . | . | . | . | .
O=C1C(NS(=O)(=O)c2cccs2)=C(N2CCN(Cc3ccccc3)CC2)C(=O)c2ccccc21 | . | . | . | . | -5.5 | .
COC(=O)CSc1nnc(SCc2ccc(OC)cc2)s1 | . | . | . | . | . | .
CCC(Sc1nc2cc(OC)c(OC)cc2c(=O)n1CCc1ccc(S(N)(=O)=O)cc1)C(=O)NCCOC (centres undefined) | . | . | . | -4.7 | . | .
CCN1C(=NCCOC)N[C@@H](c2cccc(C(F)(F)F)c2)C(C(=O)OC)=C1C | . | / | . | . | / | /
N#Cc1cc2[nH]c3ccccc3c2[n+](-c2ccc([N+](=O)[O-])cc2)c1N | . | 8.83 | . | . | . | .
CC(=O)Nc1ccccc1OCC(=O)c1cc(C)n(Cc2cccs2)c1C | . | . | . | . | . | 100
O=C(NCC(=O)N(c1ccccc1)C(C(=O)NC1CCCC1)c1ccncc1)c1ccco1 (centres undefined) | . | . | . | -16 | . | .
COc1ccc(N2C(=O)C3CCCN3C2c2ccc(C)o2)cc1Cl (centres undefined) | . | . | . | . | . | 25
Cc1c(C(=O)NCc2cccnc2)sc2nc(-c3ccc(F)cc3)cn12 | . | . | . | -21.9 | . | .
OCCOCCn1c(-c2ccccc2)nc(=S)c2c1CCCC2 | . | 6.4 | . | . | . | .
CC1(c2ccc(OC(F)F)cc2)NC(=O)N(CC(=O)Nc2ccccc2)C1=O (centres undefined) | . | . | . | -10 | . | .
COc1cccc(NC(=O)C(C)Sc2nnc(C3CC3)n2C2CC2)c1 (centres undefined) | . | / | . | -32 | / | /
CCOc1ccc(S(=O)(=O)Nc2cnc3ccccc3c2)cc1 | . | . | . | . | . | 25
NC(=O)c1ccc(NS(=O)(=O)c2ccc(Br)s2)cc1 | . | / | . | -20.7 | / | /
CC1(C)CC(=O)C(C(c2ccncc2)C2C(=O)CC(C)(C)CC2=O)C(=O)C1 | . | . | . | -14 | . | .
COc1ccc(CN2C(=O)[C@H]3Cc4c([nH]c5ccccc45)C(C)(C)N3C2=O)cc1 | . | . | . | . | . | 25
COc1ccc2c(C(=O)CCl)c[nH]c2c1 | . | . | . | . | . | .
O=C(Nc1cccc2ccccc12)NC1CCCCC1O (centres undefined) | . | . | . | . | . | .
CC1(C)OC(=O)C(=Cc2ccc(-c3ccc(S(N)(=O)=O)cc3)o2)C(=O)O1 | . | . | . | -6.2 | . | .
c1ccc2c(c1)CCN2CCN1CCc2ccccc21 | . | . | . | -16.6 | . | .
CSc1ccc(CN(C)C(=O)C(Cc2ccccc2)NC(=O)c2ccccc2)cc1 (centres undefined) | . | . | . | . | . | .
O=C(CNC(=O)c1cc(Cl)cc([N+](=O)[O-])c1)OCC(=O)N1CCCCC1 | . | / | . | . | / | /

Screening results from PubChem.
